# From article PMC6212790, “How bacterial xenogeneic silencer rok distinguishes foreign from self DNA in its resident genome”
# Whole data set: some 33,000 sequences, median “e-score” near -0.037, cut for the highest 2% near 0.34. Only a selection was taken, and the highest values are over-represented in it overall.
# Target: T1, GST-Rok (full length) (Bacillus subtilis subsp. subtilis str. …, UniProt O34857 1-191)
# T1 sequence: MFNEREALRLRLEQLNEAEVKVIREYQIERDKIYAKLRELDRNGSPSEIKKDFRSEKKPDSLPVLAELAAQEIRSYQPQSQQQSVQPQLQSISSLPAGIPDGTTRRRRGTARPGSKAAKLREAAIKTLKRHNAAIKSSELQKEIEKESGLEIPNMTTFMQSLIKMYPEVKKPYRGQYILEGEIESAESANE
# Test: protein binding microarray; Rok is a gene silencer of Bacillus subtilis; high values mean tight binding
# Conditions: protein: recombinant; tags: GST (pTH5325, pDEST15-Magic modified); dsDNA, one strand shown
# Outline: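 Every oligonucleotide joins a 25-mer constant primer to a 35-mer variable part drawn from a de Bruijn sequence of order 10, so each non-palindromic 8-mer appears at least 32 times and each palindromic 8-mer 16 times. The preference for every 8-mer is reported as a unitless, rank-based enrichment score (E-score). This score spans 0.5 for the most favored 8-mer to −0.5 for the most disfavored.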
row,Sequence,binding signal [E-score]
1,CTTATGAC,0.247
2,AACTGTTC,0.004
3,ATGTTGGC,0.0169
4,CAGAGCTC,-0.162
5,GAACTAGA,0.36
6,CATTTCGG,0.0631
7,AGGTCTGG,-0.0443
8,ATAGGTCA,0.156
9,GTATTAGA,0.22
10,CTATGTCA,0.225
11,CATACAAA,0.288
12,AAATGTAC,0.343
13,ATACATAA,0.316
14,CATTGACA,0.0572
15,AATACTAT,0.359
16,ATAGTATC,0.321
17,AAGTTACA,0.18
18,CCGATCCG,-0.19
19,AACTACGC,0.201
20,CAGTAACA,0.0586
21,AATTTTAG,0.222
22,AGCCCTTA,-0.135
23,AGCTGCAC,0.104
24,ATTGATCG,0.0726

row,Sequence,binding signal [E-score]
1,AGCTACCG,0.309
2,CCTAGTAC,0.125
3,AGTTCTAA,0.15
4,ATAGAATA,0.356
5,AGCTACTG,0.294
6,TAAAACGA,0.111
7,GATAATAC,0.187
8,CATTAATA,0.171
9,ACCAGTGC,-0.175
10,ATACAATC,0.192
11,AATAATAG,0.388
12,AATAAGAA,0.209
13,CACTAAGC,-0.0899
14,CCTAGTCG,-0.13
15,AACTTATA,0.403
16,ACAGGAGT,0.0409
17,AATAGAAC,0.0621
18,CCTGGCGA,-0.199
19,AAAACTGT,-0.0241
20,ACTATAAT,0.411
21,GATCATTA,0.355
22,AACTACTT,0.418
23,CAAGCAGC,-0.0674
24,ATACCGAT,0.342

row,Sequence,binding signal [E-score]
1,ATAAGTGA,0.123
2,ATCTACGG,0.158
3,CCGAATAG,-0.00823
4,GGCATTAA,-0.00985
5,AGCCTTAG,-0.181
6,ACATGCTA,0.365
7,TCCTACCA,0.175
8,ATATATGC,0.338
9,CTAATTAG,0.375
10,CCAAATGG,-0.148
11,GCAGCTTA,-0.093
12,GGGTAGTA,0.238
13,CTTATACA,0.283
14,ATCTAATG,0.241
15,ACTAATAT,0.385
16,AAAGAATA,0.138
17,GGATAGAA,0.171
18,TGAACCCA,-0.0568
19,ACACTACT,0.236
20,AATGTATG,0.272
21,GTTAGAAC,0.0808
22,ACTCTCCA,-0.0297
23,AACCCAAC,0.212
24,ACGTAGAT,0.222

row,Sequence,binding signal [E-score]
1,ATATTTAA,0.387
2,CGCATTAA,0.0651
3,AGTGGTCC,-0.177
4,CAGAAGCG,-0.142
5,CGCTACTA,0.28
6,GAATATTA,0.0406
7,ACTTTTAT,0.355
8,CATGGTCA,-0.1
9,AAATACTC,0.227
10,ATGGCTTG,-0.172
11,ACGACATG,0.136
12,AAGTACTG,0.114
13,ATATTAAG,0.275
14,CTATACTA,0.288
15,GTTATTCA,0.0398
16,ACACTACA,0.276
17,AGGTTAAT,0.137
18,AGATTAAG,0.135
19,GCAAGTAA,-0.0735
20,GGAATATA,0.366
21,ATTTTACC,0.351
22,TTTAGAAA,0.183
